# Most compounds without a hit are left out; they make up all but 10% or so of the library.
# JMJD2A Tudor inh – inhibitors of human JMJD2A Tudor domain; O75164; AlphaScreen JMJD2A-Tudor / H3K4me3 peptide binding; Potency, µM (titrated, usually from 114 µM), most hits filed as inhibitors; actives 4.4% (n = 390,000); AID 504339; note: nearly all actives have a fitted effect of over 50% in size
# BAZ2B inh – BAZ2B (human) inhibition. Q9UIF8. AlphaScreen BAZ2B-H3K14Ac peptide displacement. Potency, µM (titrated, usually from 114 µM), usual class: inhibitors. actives 4.4% (n = 360,000); note: nearly all actives have a fitted effect of over 60% in size
# Target sequence (Q9UIF8 whole entry, looked up): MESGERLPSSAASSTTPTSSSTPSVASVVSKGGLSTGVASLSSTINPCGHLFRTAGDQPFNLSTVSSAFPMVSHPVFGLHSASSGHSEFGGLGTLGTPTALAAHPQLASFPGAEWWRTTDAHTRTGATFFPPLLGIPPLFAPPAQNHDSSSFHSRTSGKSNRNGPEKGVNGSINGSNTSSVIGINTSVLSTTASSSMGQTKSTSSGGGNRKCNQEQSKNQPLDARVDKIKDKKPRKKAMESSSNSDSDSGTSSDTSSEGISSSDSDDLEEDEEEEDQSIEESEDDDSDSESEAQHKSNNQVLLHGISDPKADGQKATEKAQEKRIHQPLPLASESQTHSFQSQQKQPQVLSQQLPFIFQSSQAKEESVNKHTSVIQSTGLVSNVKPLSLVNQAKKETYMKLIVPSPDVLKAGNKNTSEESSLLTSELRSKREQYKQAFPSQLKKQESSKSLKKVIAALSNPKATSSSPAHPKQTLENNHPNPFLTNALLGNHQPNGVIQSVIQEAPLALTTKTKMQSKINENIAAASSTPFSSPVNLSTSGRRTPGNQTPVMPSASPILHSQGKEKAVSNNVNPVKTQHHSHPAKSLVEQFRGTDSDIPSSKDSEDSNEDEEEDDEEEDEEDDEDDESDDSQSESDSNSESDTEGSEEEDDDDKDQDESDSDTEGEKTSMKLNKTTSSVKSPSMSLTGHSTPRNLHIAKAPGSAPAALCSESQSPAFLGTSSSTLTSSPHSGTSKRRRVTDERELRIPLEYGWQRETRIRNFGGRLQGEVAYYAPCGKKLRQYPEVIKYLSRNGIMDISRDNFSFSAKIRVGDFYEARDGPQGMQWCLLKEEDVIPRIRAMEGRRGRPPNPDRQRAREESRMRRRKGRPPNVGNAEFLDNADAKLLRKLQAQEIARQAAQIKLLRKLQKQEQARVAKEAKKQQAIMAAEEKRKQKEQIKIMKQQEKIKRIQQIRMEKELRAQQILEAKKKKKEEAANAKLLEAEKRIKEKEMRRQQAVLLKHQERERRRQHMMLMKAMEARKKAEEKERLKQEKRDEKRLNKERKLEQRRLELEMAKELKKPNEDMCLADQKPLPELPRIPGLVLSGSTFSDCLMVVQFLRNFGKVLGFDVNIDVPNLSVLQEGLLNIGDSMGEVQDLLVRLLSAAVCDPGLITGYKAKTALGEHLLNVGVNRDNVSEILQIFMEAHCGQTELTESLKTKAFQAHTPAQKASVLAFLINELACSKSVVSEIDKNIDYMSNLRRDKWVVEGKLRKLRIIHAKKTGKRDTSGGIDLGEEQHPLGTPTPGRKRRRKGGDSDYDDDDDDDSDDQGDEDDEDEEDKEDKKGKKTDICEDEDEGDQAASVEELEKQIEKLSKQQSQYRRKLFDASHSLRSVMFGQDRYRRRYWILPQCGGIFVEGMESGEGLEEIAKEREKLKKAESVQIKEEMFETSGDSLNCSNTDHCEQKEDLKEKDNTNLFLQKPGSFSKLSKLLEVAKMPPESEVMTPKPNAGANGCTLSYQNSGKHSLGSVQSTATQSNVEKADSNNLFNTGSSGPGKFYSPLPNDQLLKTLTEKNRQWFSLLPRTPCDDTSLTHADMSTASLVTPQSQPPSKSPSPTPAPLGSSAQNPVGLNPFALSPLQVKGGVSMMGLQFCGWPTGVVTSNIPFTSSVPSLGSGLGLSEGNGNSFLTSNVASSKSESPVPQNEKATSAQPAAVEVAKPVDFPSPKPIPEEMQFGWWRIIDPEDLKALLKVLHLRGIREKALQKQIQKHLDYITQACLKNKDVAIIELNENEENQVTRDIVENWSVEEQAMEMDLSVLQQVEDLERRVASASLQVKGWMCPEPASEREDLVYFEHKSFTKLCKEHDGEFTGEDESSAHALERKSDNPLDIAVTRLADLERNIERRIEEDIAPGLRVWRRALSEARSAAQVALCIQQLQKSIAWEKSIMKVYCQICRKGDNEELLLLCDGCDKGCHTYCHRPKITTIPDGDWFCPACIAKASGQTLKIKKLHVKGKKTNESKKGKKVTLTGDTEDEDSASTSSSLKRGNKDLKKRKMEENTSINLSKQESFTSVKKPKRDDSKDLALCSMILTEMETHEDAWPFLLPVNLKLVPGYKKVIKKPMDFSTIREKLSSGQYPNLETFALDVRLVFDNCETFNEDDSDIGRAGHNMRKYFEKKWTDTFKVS
#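 Compounds, titrated to a top concentration of 110 uM, were incubated 30 min at room temperature with preformed BAZ2B/acetyl-K14 H3 peptide complex (50 nM each). Proximity signal was measured by AlphaScreen after 20 min with beads.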
# G9a block – inhibitors of human histone lysine methyltransferase G9a | Q96KQ7 | G9a H3K9 monomethylation, AlphaScreen, 2 h | Potency, µM (top dose mostly 102 µM), actives largely listed as inhibitors | actives 8.8% (n = 350,000) | AID 504332; note: nearly all actives have a fitted effect of over 75% in size
#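 Quantitative HTS format: methyltransferase activity on a biotin-tagged H3K9 peptide is measured by AlphaScreen, using a rabbit anti-monomethyl-H3K9 antibody with streptavidin donor and anti-IgG acceptor beads. Final levels are 20 nM enzyme, 500 nM peptide, 20 uM SAM; 2 h RT.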
# HP1b binding inh – HP1-beta chromodomain-methylated histone interaction inhibition. P83916. AlphaScreen HP1-beta / biotin-H3K9me3 peptide binding. Potency, µM (series often up to 114 µM), hits mostly inhibitors. actives 0.56% (n = 390,000); note: nearly all actives have a fitted effect of over 70% in size
#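 HP1-beta protein (50 nM final) preincubated 30 min at room temperature with biotinylated H3(1-18)K9me3 peptide (50 nM) in PBS pH 7.4, 0.01% Tween-20, then compound added for 30 min. AlphaScreen streptavidin donor/nickel chelate acceptor beads (10 ug/mL final), 30 min dark, luminescence read.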
# GLS inh – inhibitors of human glutaminase (GLS). O94925. Potency, µM (doses to about 45.5 µM), most hits filed as inhibitors. GLS enzymatic activity, qHTS titration. actives 0.21% (n = 410,000)
#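 Compounds were pin-transferred onto hKGA, after which L-glutamine (1 mM solution) and a detection mix of glutamate oxidase, HRP and Amplex Red were added. Initial and 30 min RT fluorescence reads were collected.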
# A number is an active result; – = inactive; ? = inconclusive; · = no result given; [ ] = remark or other dose. Calls come from the whole dose curve; as a rule, active = well fitted curve in the direction sought with a large enough effect; inconclusive = small, poorly fitted or top-dose-only effect, or another doubt; inactive = no such curve, though single readings can be large; an effect the other way counts as inactive or inconclusive.
SMILES,JMJD2A Tudor inh,BAZ2B inh,G9a block,HP1b binding inh,GLS inh
NC(=O)CSc1nc2scc(-c3ccco3)c2c(=O)n1-c1ccccc1,45µM,?,?,?,–
Cc1ccc(S(=O)(=O)N2CCc3ccccc3C2)cc1,–,–,–,–,–
CCOc1ccc(NC(=S)NCCCN2CCN(c3ccc(OC)cc3)CC2)cc1,?,35µM,40µM,–,–
C/C(=N/NC(=O)CNC(=O)c1cccnc1)c1cccc([N+](=O)[O-])c1,–,–,–,–,–
COc1cc(/C=C2\SC(=Nc3ccc(Cl)c(C(=O)O)c3)NC2=O)c(Br)c(Br)c1O,79.4µM,44.7µM,31.6µM,?,?
Cn1cccc1C(NC(=O)c1ccccc1)C(Cl)(Cl)Cl (stereo unspecified),–,?,45µM,–,–
CCCCOc1cccc(C(=O)NC(=S)Nc2ccc(Cl)c(C(=O)O)c2)c1,–,?,11µM,–,–
O=C(NCc1ccccc1)/C(=C/c1ccccc1)NC(=O)c1ccco1,–,–,–,–,–
C/C(CC(=O)NCc1ccccc1)=N\NC(=O)c1cnccn1,?,–,40µM,–,–
O=C(O)Cc1csc(Nc2cccc(Cl)c2)n1,–,–,–,–,–
Cc1cccc(C)c1OCCN1CCCC1,25µM,?,25µM,?,–
COc1ccc(O)c(-c2cc(C(F)(F)C(F)F)nc(-c3ccccc3)n2)c1,–,–,–,–,–
Cc1ccc(C2C(C(=O)c3ccco3)=C(O)C(=O)N2c2ncccn2)cc1 (stereo unspecified),–,–,–,–,–
Cc1nc2c3ccccc3n(CC(=O)c3ccc(F)cc3)c(=O)n2n1,–,–,?,–,–
Cc1cc(C)cc(C(=O)OCC(=O)NCc2ccco2)c1,89.1µM,·,·,–,–
COc1cc(/C=C(\C#N)C(=O)c2ccc(O)c(O)c2)cc(I)c1O,8.91µM,39.8µM,2.24µM,8.91µM,–
CCOC(=O)c1ccc(NC(=O)c2cn(-c3ccccc3)nc2-c2ccc(Br)cc2)cc1,–,–,–,–,–
C/C(=N\NC(=O)c1cc(O)ccc1O)c1cccc(NC(=O)c2ccc(Cl)cc2)c1,?,?,16µM,?,?
CCC(=O)Oc1ccc(C/C(=N\O)c2ccc(O)cc2O)o1,?,?,13µM,–,?
CCOC(=O)c1c(NC(=O)CSc2nnc(C)c(=O)[nH]2)sc(C)c1-c1ccc(C)cc1,–,–,–[12.7 µM],–,–
CC1=C(/C=C/C(=O)O)C(C)(C)CCC1,–,–,–,–,–
COCCNCC(=O)Nc1ccc(OC(F)(F)F)cc1,0.79µM,50µM,22µM,?,–
CCOc1ccc(/C=C2\SC(=S)N(CCC(=O)O)C2=O)cc1,–,–,–,–,–
Cc1cc2nc(-c3cccnc3SCC(=O)NC3CC3)[nH]c2cc1C,·,–,–,·,·
CCOC(=O)N1CCN(C(=O)c2ccc3c(=O)n(Cc4ccccc4OC)c(=S)[nH]c3c2)CC1,–,–,–,–,?
SMILES,JMJD2A Tudor inh,BAZ2B inh,G9a block,HP1b binding inh,GLS inh
CCN(CC)CCCN(C(=O)c1ccc(Br)cc1)c1nc(-c2ccc(OC)cc2)cs1,56µM,50µM,·,?,–
N=c1nc(SCCC(=O)O)ss1,–,–,11µM,–,–
CN(C)S(=O)(=O)c1ccc(C(=O)N2CCN(S(=O)(=O)c3cccs3)CC2)cc1,–[11.4 µM],–,–,–,–
O=C(O)c1ccc(NNC(=S)Nc2cc(C(F)(F)F)ccc2Cl)cc1,–,?,35µM,–,–
COc1ccc(C(=O)NC(=O)COC(=O)c2ccc3ncsc3c2)cc1,·,56µM,–,·,·
NS(=O)(=O)c1ccc(NC(=O)CN2CCCN(S(=O)(=O)c3ccc(F)cc3)CC2)cc1,–,–,–,–,–
CCN1/C(=C2\C(=O)N(C)C(=S)N2C)C=Cc2cc(C)ccc21,50µM,45µM,10µM,–,–
Cc1ccc(S(=O)(=O)N2CCOCC2)cc1C(=O)NCC1CCCO1 (stereo unspecified),–,–,·,–,–
O=C(Nc1nnc(C2CC2)s1)c1cc2ccccc2o1,–,–,14µM,–,–
COc1ccc(NC(=O)CSc2nnc3ccc(-c4ccncc4)nn23)cc1OC,–[11.4 µM],–,–,–,–
CCOc1[nH]n(-c2ccccc2)c(=O)c1C=Nc1ccc(Cl)cc1,?,?,–[12.7 µM],–,–
CCOc1ccc(NS(=O)(=O)c2ccc3[nH]c4c(c3c2)CCCC4)cc1,?,?,?,?,–
COC(=O)c1ccc(C2/C(=C(\O)c3ccc4c(c3)OCCO4)C(=O)C(=O)N2CCCN2CCOCC2)cc1 (stereo unspecified),–,–,?,–,–
COc1cc(C(=O)NCCCc2ccccc2)cc(OC)c1OC,–,–,–[0.501 µM],–,–
CN1/C(=C\C=C2/SC(=S)N(CC(=O)O)C2=O)C(C)(C)c2ccccc21,?,28µM,18µM,35µM,–
O=C(NNS(=O)(=O)c1ccccc1)c1ccncc1,10µM,–,?,–,–
COc1ccc(C=CC(=O)c2c(OC)cc(OC)c(OC)c2O)cc1,?,·,·,40µM,–
CCOC(=O)c1c(NC(=S)NCc2ccccc2)sc2c1CCN(C(=O)OCC)C2,–,–,–,–,–
NCC(O)CC(=O)O (stereo unspecified),·,·,–[2.33 µM],·,–
O=C(NC(Cc1ccccc1)C(=O)O)/C(=C/c1ccco1)NC(=O)c1cccc([N+](=O)[O-])c1 (stereo unspecified),–,–,45µM,–,–
CCOc1ccc(C(=O)NCCCn2ccnc2)cc1,–,–,–[12.7 µM],–,–
CCc1ccccc1NC(=S)N1CCNC(=O)C1CC(=O)OC (stereo unspecified),44.7µM,–,–,–,–
CN(Cc1ccncc1)C(=O)[C@@H]1CCCN1C(=O)[C@@H]1CCCN1,·,·,·,·,–
Cc1nnc(SCc2cc(=O)[nH]c(=S)[nH]2)s1,?,?,28µM,–,–
N=C1/C(=C/c2ccc(-c3cccc(C(=O)O)c3)o2)C(=O)N=C2SC(CC(=O)N3CCOCC3)=NN12,20µM,25.1µM,?,?,?
SMILES,JMJD2A Tudor inh,BAZ2B inh,G9a block,HP1b binding inh,GLS inh
Cc1ccc2nc(C)cc(NCCO)c2c1,–,–,–[12.7 µM],–,–
CCN1CCN(C(=O)c2ccc3c(Cl)c4c(nc3c2)CCCC4)CC1,–,–,–,–,–
CC1Cc2cc(/C(O)=C3/C(=O)C(=O)N(CCCN4CCOCC4)C3c3ccc(C(C)C)cc3)ccc2O1 (stereo unspecified),–,?,–[0.0925 µM],–,–
Cc1ccccc1C(=O)/C=C1/c2ccccc2CC(C)(C)N1C,–,50µM,–,–,–
O=C(CN1C(=O)c2ccccc2S1(=O)=O)Nc1cc(S(=O)(=O)N2CCCCC2)ccc1Cl,–,–,?,–,–
CC1=C(Nc2ccc(C(=O)O)cc2)C(=O)c2ccccc2C1=O,?,45µM,?,–,–
O=C1/C(=C/c2ccncc2)SC(=S)N1Cc1ccccc1,25.1µM,11.2µM,·,44.7µM,–
CC1CCN(S(=O)(=O)c2ccc(NC(=O)CNC3CCCCC3)cc2)CC1,–,–,–,–,–
Cc1ccc(Nc2nc3ccccc3nc2Nc2c(C)n(C)n(-c3ccccc3)c2=O)cc1,–,–,–,–,–
CN1CCN(CC(C)(C)NS(=O)(=O)c2ccccc2)CC1,–,·,·,–,–
COc1ccc(NS(=O)(=O)c2coc(C(N)=O)c2)cc1Cl,–,–,–,–,–
CCC(=O)Nc1cc(NC(=O)CSc2ncc(-c3ccc(F)cc3)n2Cc2ccco2)ccc1C,?,·,?,–,–
COc1ccccc1N1C(=O)CC(N2CCN(c3ccc(F)cc3)CC2)C1=O (stereo unspecified),–,–,·,–,–

# Assay outcomes from PubChem BioAssay.
